According to the supplement of paper PMC13380429:
Counter-ions that a name gives are not always drawn. Values without a mark were called inactive.

These compounds were tested on Vero E6 infected with SARS-CoV-2 (assay: inhibition of SARS-CoV-2 cytopathic effect; higher = more antiviral protection, active = above 15). Conditions: 833.33 nM; 48 h.

SMILES | inhibition of SARS-CoV-2 cytopathic effect [%]
CCOC(=O)Nc1ccc2c(c1)N(C(=O)CCN(CC)CC)c1ccccc1S2 [ethacizin] | -1.38
OCc1cncc(F)c1 [5-fluoro-3-pyridyl-methanol] | -0.19
Cc1ncc(CO)c(CO)c1O [pyridoxine] | -12.7
Oc1ccc(CC2NCCc3cc(O)c(O)cc32)cc1 (stereo not given) [higenamine] | -0.52
Cc1c(C)c(NCC(=O)N(C)C2CCN(Cc3ccc(C(N)=O)cc3)CC2)c(C)c(C)c1N | -0.15
COc1cccc(Nc2c(C(N)=O)cnc3c(C)cc(S(=O)(=O)c4cccc(C(=O)N(C)C)c4)cc23)c1 | 3.01
CCNC(C)CN1CCc2c(c(=O)oc3ccccc23)C1 (stereo not given) | -0.78
Cc1c(C)c2c(c(C)c1O)CCC(C)(C(=O)O)O2 (stereo not given) [trolox] | 6.02
COc1cccc2c1c(O)c(C(=O)N(C)c1ccc(C(F)(F)F)cc1)c(=O)n2C [tasquinimod] | 1.35
CC[N+](CC)(CC)CCOc1cccc(OCC[N+](CC)(CC)CC)c1OCC[N+](CC)(CC)CC [gallamine-triethiodide] | 2.88
C#Cc1cccc(Nc2ncnc3cc4c(cc23)OCCOCCOCCO4)c1 [icotinib] | -2.37
C[C@]12CC[C@@H](O)C[C@H]1CC[C@@H]1[C@@H]2CC[C@]2(C)C(=O)CC[C@@H]12 [3-alpha-hydroxy-5-beta-androstan-17-one] | 3
C[C@]12CC[C@@H]3c4ccc(O)cc4CC[C@H]3[C@@H]1CCC2=O [estrone] | 0.5
COC[C@@H](NC(C)=O)C(=O)NCc1ccccc1 [Lacosamide] | -10.4
COC(=O)C[C@](O)(CCCC(C)(C)O)C(=O)O[C@@H]1C(OC)=C[C@]23CCCN2CCc2cc4c(cc2[C@H]13)OCO4 [homoharringtonine] | 4.43
O=C1OC2(c3ccccc31)c1cc(I)c(O)c(I)c1Oc1c2cc(I)c(O)c1I [erythrosine] | -4.79
Nc1ccc(S(=O)(=O)Nc2ccnn2-c2ccccc2)cc1 [sulfaphenazole] | 2.18
CNc1ncc2cc(-c3cc(NC(=O)NCCC(C)(C)C)c(F)cc3C)c(C)nc2n1 | -4.43
COc1ccc2[nH]c3c(-c4cccc5ccccc45)nccc3c2c1 | -4.62
CO/N=C1\CN(c2nc3c(cc2F)c(=O)c(C(=O)O)cn3C2CC2)CC1CN (stereo not given) [gemifloxacin] | 1.02

SMILES | inhibition of SARS-CoV-2 cytopathic effect [%]
CCN(Cc1ccncc1)C(=O)C(CO)c1ccccc1 (stereo not given) [tropicamide] | 3.81
CC1(C)S[C@@H]2[C@H](NC(=O)[C@H](NC(=O)N3CCNC3=O)c3ccccc3)C(=O)N2[C@H]1C(=O)O [azlocillin] | -1.76
C[C@@H]1C[C@H]2[C@@H]3C[C@H](F)C4=CC(=O)C=C[C@]4(C)[C@@]3(Cl)[C@@H](O)C[C@]2(C)[C@H]1C(=O)COC(=O)C(C)(C)C [clocortolone-pivalate] | 1.18
CN1CCN(c2cc(-c3ccccc3)nc(N)n2)CC1 | 4.99
C[C@]12CC[C@H](O)C[C@H]1CC[C@@H]1[C@@H]2C[C@@H](O)[C@]2(C)[C@@H](C3=CC(=O)OC3)CC[C@]12O [digoxigenin] | -10.3
CCOc1cc(C(C)(C)C)ccc1C1=N[C@@](C)(c2ccc(Cl)cc2)[C@@](C)(c2ccc(Cl)cc2)N1C(=O)N1CCN(CCCS(C)(=O)=O)CC1 | 1.64
Cc1cc(/C=C/C#N)cc(C)c1Nc1ccnc(Nc2ccc(C#N)cc2)n1 [rilpivirine] | -1.06
N[C@@H]1CCCN(c2c(/C=C3\SC(=O)NC3=O)cccc2-c2ccccc2)C1 | -0.89
CO/N=C(\C(=O)N[C@@H]1C(=O)N2C(C(=O)O)=C(Cn3ccc(=N)n3CCO)CS[C@H]12)c1csc(N)n1 [Cefoselis sulfate] | -1.56
CC(C)(C)NCc1cc(Nc2ccnc3cc(Cl)ccc23)c2c(c1O)CCCC2 [naphthoquine-phosphate] | -0.36
CC(C)(COP(=O)(O)OP(=O)(O)OC[C@H]1O[C@@H](n2cnc3c(N)ncnc32)[C@H](O)[C@@H]1OP(=O)(O)O)[C@@H](O)C(=O)NCCC(=O)NCCS [coenzyme-A] | 1.91
O=C(Nc1cccc(Cl)c1)c1ccccn1 | 0.62
CCCC(O)C(CC)CO (stereo not given) [2-ethyl-1,3-hexanediol] | 0.52
Nc1nc(/C(=C/CC(=O)O)C(=O)N[C@@H]2C(=O)N3C(C(=O)O)=CCS[C@H]23)cs1 [ceftibuten] | 2.04
CN(C)CC[C@@H](c1ccc(Cl)cc1)c1ccccn1 [chlorphenamine] | 0.17
CCOC(=O)N1CSC[C@H]1C(=O)O [telmesteine] | 4.95
Cc1cccc(-c2n[nH]cc2-c2ccc(F)c(-c3cnn(CCO)c3)c2)n1 | -0.9
C[C@H](CCC(=O)O)[C@H]1CC[C@H]2[C@@H]3C[C@H](O)[C@@H]4C[C@H](O)CC[C@]4(C)[C@H]3CC[C@]12C [Hyodeoxycholic acid (HDCA)] | 2.52
CO/N=C(\C(=O)N[C@@H]1C(=O)N2C(C(=O)O)=C(CSc3nc(=O)c(O)nn3C)CS[C@H]12)c1csc(N)n1 [ceftriaxone] | 0.59
O=C(O)c1ccc(Nc2ncc3c(n2)-c2ccc(Cl)cc2C(c2c(F)cccc2F)=NC3)cc1 | -1.57
